Results as given in PubChem BioAssay AID463173 (ICCB-Longwood Screening Facility, Harvard Medical School, 2010).
Values joined by “and” are separate entries in the source; they are usually repeats but may differ in a detail not shown here. Equal entries are not always repeated. The whole screen tested about 52,000 compounds, of which about 4,300 (8.3%) were called active. Rule as the data show it: active = survival mostly below about 52% (no sharp cut-off); inactive = mostly above about 56%. For the sample, actives were picked, then their nearest neighbours and some compounds at random. More than one record can exist for a structure, and the calls need not agree.

Each compound was assayed on DeltatarO mutant (assay: growth inhibition of S. aureus wild type versus tarO mutant, primary screen, teichoic acid synthesis inhibitors, RN4220, OD600 (AID 463173)). Conditions: OD600, 18 h, stronger effect = lower value, screened at 18.75 µg/mL (by protocol).

Compound | survival
COc1ccc(-c2onc(C)c2C)cc1S(=O)(=O)NCC1CCN(Cc2cc(C)ccc2C)CC1 | 100% (inactive)
CC(C)(C)c1ccc(C(=O)Nc2ccc(-c3nc4ccccc4o3)c(O)c2)cc1 | 69% (inactive)
CC1CCN(S(=O)(=O)c2ccc3nc(N4CCN(c5ccccc5)CC4)ccc3c2)CC1 | 78% (inactive)
Cc1ccc(C)c(CN2C(=O)c3ccccc3S(=O)c3ccc(C(=O)NCc4ccco4)cc32)c1 (configuration not stated) | 72% (inactive)
COc1ccc(OC)c(NC(=O)Cn2cc(S(=O)(=O)c3ccccc3)c(=O)c3cc(C)ccc32)c1 | 70% (inactive)
CCOc1ccc(NC(=O)Cn2cc(C(=O)c3ccc(F)cc3)c(=O)c3cc4c(cc32)OCCO4)cc1 | 65% (inactive)
O=C(O)c1ccc(CN2CCCCC2)cc1 | 79% (inactive)
CC(C)c1ccc(C2=CC(c3ccc(C(C)C)cc3)n3nnnc3N2)cc1 (configuration not stated) | 67% (inactive)
CN1CCN(C(c2ccc(F)cc2)c2sc3nc(-c4ccco4)nn3c2O)CC1 (configuration not stated) | 79% (inactive)
O=C(COc1ccc(F)cc1)Nc1ccc2nc(SCCOc3ccccc3)sc2c1 | 87% (inactive)
CCCCOc1ccc(CN2C(=O)C(=O)c3cc(C)ccc32)cc1OC | 122% (inactive)
CCOc1ccc(-c2nnc(SCC(=O)NCCc3ccc(OC)c(OC)c3)nc2-c2ccc(OCC)cc2)cc1 | 98% (inactive)
CCc1ccccc1N(CC(=O)N1CCc2ccccc2C1)S(C)(=O)=O | 96% (inactive)
CCOc1ccc(CCNc2nc3c(-c4ccc(C)cc4)nnn3c3ccccc23)cc1OCC | 88% (inactive)
Cc1cccc(-c2nc(CN3CCCC(C(=O)NCCc4ccc(Cl)cc4)C3)c(C)o2)c1 (configuration not stated) | 34% (active)
O=C(c1ccc(Cl)cc1)N1CCC(c2ccncc2)CC1 | 87% (inactive)
COc1ccc(OC(=O)c2nc(SCc3ccc(C)cc3)ncc2Cl)cc1 | 57% (inactive)
Cc1cccc(NC(=O)COc2ccc3oc4c(c3c2)CCCC4)c1 | 40% (active)
CCn1ccc2c(OCC(=O)NCc3ccccc3)cccc2c1=O | 102% (inactive)
CCOc1ccccc1Nc1nc(-c2cccc(Cl)c2)c2c(n1)-c1ccccc1OC2 | 61% (inactive)
O=C(CCC1N=C2c3ccccc3N=C(SCc3ccc(F)cc3)N2C1=O)N1CCN(c2ccccc2)CC1 (configuration not stated) | 57% (inactive)
CCOc1ccccc1NC(=O)C1=C(C)Nc2ncnn2C1c1ccccn1 (configuration not stated) | 25% (active)
COc1ccc(NC(=O)c2c(NC(=O)c3cccc(C)c3)sc3c2CCCC3)cc1 | 75% (inactive)

Compound | survival
Cc1ccc(NC(=O)c2cc3nc(-c4ccccc4)cc(-c4ccccc4)n3n2)cc1 | 60% (inactive)
CCOc1ccccc1CNC(=O)C1CCN(S(=O)(=O)c2ccc3[nH]c(=O)ccc3c2)CC1 | 25% (active)
CCOc1ccc(CNC(=O)CSc2c3c(nc4ccc(Cl)cc24)CCCC3)cc1 | 70% (inactive)
COc1ccc(-c2cc3ccc(O)c(CN4CCCC(C)C4)c3oc2=O)cc1 (configuration not stated) | 79% (inactive)
CCCCNC(=O)C1CCN(c2nc(OC)nc(OC)n2)CC1 | 83% (inactive)
Cc1cc(N2CCN(c3cccc(C(F)(F)F)c3)CC2)n2nc(-c3ccccc3C)nc2n1 | 2% (active)
Cc1ccc(NC(=O)CSc2ccc(-c3cccs3)nn2)cc1Cl | 111% (inactive)
CC1CCC(Nc2nc3c(-c4cccc(C(F)(F)F)c4)nnn3c3ccccc23)CC1 (configuration not stated) | -3% (active)
COc1cccc(CNS(=O)(=O)c2cc3[nH]c(=O)c(=O)[nH]c3cc2C)c1 | 67% (inactive)
Cc1ccc2[nH]c(=O)cc(C(=O)O)c2c1 | 99% (inactive)
Cc1ccc(CCNC(=O)c2c(C)oc3nc(C)nc(N4CCOCC4)c23)cc1 | 106% (inactive)
Cn1c(=O)c2c(nc(SCC(=O)Nc3ccc(OC(F)(F)F)cc3)n2Cc2cccc(C(F)(F)F)c2)n(C)c1=O | 86% (inactive)
N#Cc1cn(CC(=O)NCc2ccccc2)c2ccccc12 | 87% (inactive)
CN1C(=O)SC(Nc2ccccc2)C1=O (configuration not stated) | 65% (inactive)
CCn1c(CNC(=O)C(OC)c2ccccc2)nnc1SC (configuration not stated) | 87% (inactive)
Cc1ccc(-c2noc(CNC(=O)c3ccc(C)c(Cl)c3)n2)cc1 | 49% (inactive)
CCC(CC)C(=O)N1c2ccccc2C(C)(c2ccccc2)CC1(C)C (configuration not stated) | -5% (active)
CCn1c(=O)c(=O)n(CC)c2cc(N3CCCCC3)c(NC(=O)c3ccccc3OC)cc21 | 91% (inactive)
CCN(Cc1nc(-c2ccc(OC)c(OC)c2)no1)S(=O)(=O)c1ccc(OC)cc1 | 47% (inactive)
Cc1cccc(-c2nc3c4ccccc4nc(N4CCN(c5ccc(F)cc5)CC4)n3n2)c1 | 65% (inactive)
COc1ccccc1-c1noc(CSc2nc3ccc(C)cc3[nH]2)n1 | 102% (inactive)
O=C(Nc1c(C(=O)Nc2ccccc2F)oc2ccccc12)c1cc2ccccc2o1 | 37% (active)
CCOc1ccc(NC(=O)CSC2=Nc3ccccc3C3=NC(CC(=O)NCc4ccco4)C(=O)N23)cc1 (configuration not stated) | 69% (inactive)

Compound | survival
CCOc1ccc(-n2cc(-c3ccccc3)c3c(NC4CCCC4)ncnc32)cc1 | 104% (inactive)
COc1cc(NS(=O)(=O)c2ccc(NC(=O)c3ccc(C(C)=O)cc3)cc2)nc(OC)n1 | 87% (inactive)
Cc1ccc(CCNC(=O)c2ccc3[nH]c(C)c(C)c3c2)cc1 | 116% (inactive)
CCCc1c(O)nc(SCC(=O)N2CCCCC2)[nH]c1=O | 69% (inactive)
O=C(NCc1ccccc1)c1ccc2nc(CCc3ccccc3)oc2c1 | 0% (active)
Cn1c(=O)c(=O)n(C)c2cc(N3CCCC3)c(NC(=O)c3ccccc3Cl)cc21 | 90% (inactive)
COc1ccc(-c2cc3c(=O)n(CC(=O)Nc4ccccc4C(F)(F)F)ccn3n2)cc1OC | 86% (inactive)
CC(=O)N1CCc2c(sc(NC(=O)CSc3ccc(C)cc3)c2-c2nc3ccccc3s2)C1 | 92% (inactive)
Cc1nc(C)c(-c2ccc(SCC(=O)Nc3ccc(C)c(F)c3)nn2)s1 | 93% (inactive)
COc1ccc(N2CCN(CCCNC(=O)c3c(C)nn(-c4ccc(F)cc4)c3-n3cccc3)CC2)cc1 | 71% (inactive)
COc1ccccc1NC(=O)C(C#N)Cc1cc2cc(C)cc(C)c2[nH]c1=O (configuration not stated) | 98% (inactive)
CC(C)(C)c1ccc(C(=O)Nc2nc3nc(-c4ccccc4)cc(=O)n3[nH]2)cc1 | 94% (inactive)
COc1ccc(CCNC(=O)C2COc3ccccc3O2)cc1 (configuration not stated) | 89% (inactive)
CCOc1ccc(NCc2nc3ccccc3n2CCOc2ccc(C)cc2)cc1 | 1% (active)
CCOC(=O)c1c(NC(=O)c2ccc(C)c(C)c2)sc2c1CCCCC2 | 2% (active)
CCC(=O)Nc1ccc2nc(SCc3ccc(C)cc3)sc2c1 | 84% (inactive)
O=C(O)c1ccc(-c2nc3ccccc3[nH]2)cc1 | 86% (inactive)
COc1ccccc1CNc1ncnc2c1c(-c1ccccc1)cn2-c1cccc(C)c1 | 80% (inactive)
O=C(Cn1cc(C(=O)c2ccco2)c2ccccc21)Nc1ccccc1 | 41% (active) and 47% (inactive)
COc1ccc(CNc2nc3c(c(=O)n(C)c(=O)n3C)n2Cc2ccccc2Cl)cc1 | 65% (inactive)
O=C(CCS(=O)(=O)c1cc2c(cc1Cl)NC(=O)CO2)NCc1ccccc1 | 106% (inactive)
CCc1ccc(NC(=O)CCc2c(C)nc3nc(-c4cc(OC)cc(OC)c4)nn3c2C)cc1 | 111% (inactive)
CCCCN1CC(c2nc3ccccc3n2CCCCOc2ccccc2C)CC1=O (configuration not stated) | 34% (active)

Compound | survival
CCOc1ccc(CCNC(=O)c2ccc3nc(CC)c(CC)nc3c2)cc1 | 91% (inactive)
Cc1csc2nc(COC(=O)c3cccc(NC(=O)c4cccc(Cl)c4)c3)cc(=O)n12 | 17% (active)
CC1CCN(S(=O)(=O)c2ccc3c(ccn3CC(=O)NCc3ccc(N(C)C)cc3)c2)CC1 | 77% (inactive)
Cc1oc(-c2ccc(Cl)cc2)nc1CS(=O)CC(=O)NCc1ccc(Cl)cc1 (configuration not stated) | 63% (inactive)
CCN(c1ccc(OC)cc1)S(=O)(=O)c1nnc(NC(=O)c2ccccc2Cl)s1 | 46% (active)
Cc1ccc(C)c(N(C)C(=O)Cc2c(C(=O)O)[nH]c3ccc(Cl)cc23)c1 | 40% (active)
O=C(CSc1nc2ccccc2nc1Cc1ccc(Cl)cc1)NCCc1ccccc1 | 69% (inactive)
COc1ccc(C(=O)NCCn2cc(SCc3cc(C)ccc3C)c3ccccc32)cc1 | 57% (inactive)
CCc1ccc(CN(Cc2ccco2)C(=O)COc2ccc(Cl)cc2C)cc1 | 55% (inactive)
COc1ccccc1CCNC(=O)Cc1c(C)c2cc3c(C)coc3cc2oc1=O | 68% (inactive)
CCOc1ccc2nc(NC(=O)c3nc(SC)ncc3Cl)sc2c1 | 95% (inactive)
O=C(c1ccco1)N1CCN(Cc2cccc(Br)c2)CC1 | 95% (inactive)
CCN(CC)C(=O)c1sc2c(c1C)c(=O)n(-c1ccc(Cl)c(Cl)c1)c(=O)n2Cc1cc(=O)n2c(C)cccc2n1 | 32% (active)
COc1ccc(C)cc1NC(=O)CSc1ncc2c(n1)-c1ccc(Cl)cc1N(Cc1ccccc1)S2(=O)=O | 78% (inactive)
Cc1cccn2c(=O)c3cc(C#N)c(=O)n(-c4nnc(SCc5ccc(Cl)cc5)s4)c3nc12 | 81% (inactive)
CCCOc1cccc(C(=O)Nc2cc(-c3nc4ccccc4[nH]3)ccc2C)c1 | 56% (active)
COc1cc(C2C(C(=O)OCC(C)C)=C(C)N=C3SCCC(=O)N32)ccc1OCc1ccccc1 (configuration not stated) | 46% (active)
COc1ccc(NC(=O)c2c(NC(=O)COc3ccc(Cl)cc3)sc3c2CCCCC3)cc1 | 135% (inactive)
COc1ccc(CNC(=O)c2ccc3c(c2)CCN3S(=O)(=O)c2ccccc2)cc1 | 36% (active)
CC(=O)c1ccc(NC(=O)Nc2ccc3snnc3c2)cc1 | 50% (inactive)
O=C(CS(=O)(=O)c1cccc2nsnc12)Nc1ccc(F)cc1 | 97% (inactive)
O=S(=O)(NCCc1nnc2ccc(SCc3c(F)cccc3Cl)nn12)c1ccccc1 | 58% (inactive)
Cc1cc2oc(C(=O)Nc3ccc(S(N)(=O)=O)cc3)cc(=O)c2cc1C | 70% (inactive)
